“And” between values parts separate entries of the source, which are not always exact repeats. Identical values can stand only once. Records with an inconclusive call do not appear. Where a call stands in place of a potency, no number is given. Some compounds were tested as several samples or in several runs, with calls that do not always agree. The source made the active and inactive calls. Calls follow the shape of the full dose curve.
Assay: p53 small molecule agonists, cell-based qHTS assay: qHTS cell viability counter screen (AID 1963581); also: nearly all actives have a fitted effect of over 45% in size
Details: p53RE-bla HCT-116 viability, ATP luminescence, 16 h; series mostly up to 66 µM; activity change, negative = cytotoxicity: at the top concentration
Description: National Center for Advancing Translational Sciences [NCATS]
Division of Preclinical Innovation [DPI]
U.S. Environmental Protection Agency [EPA]
National Institutes of Environmental Health Sciences [NIEHS]
National Toxicology Program [NTP]
U.S. Food and Drug Administration [FDA]
p53, a tumor suppressor protein, is activated following cellular insult, including DNA damage and other cellular stresses. The activation of p53 regulates cell fate by inducing DNA repair, cell cycle arrest, apoptosis, or cellular senescence. The activation of p53, therefore, is a good indicator of DNA damage and other cellular stresses. The CellSensor p53RE-bla HCT-116 cell line (Invitrogen) contains a stably integrated beta-lactamase reporter gene under control of the p53 response elements. The activation of the reporter gene under culture conditions can be detected by fluorescence intensity. This cell line was used to screen the Tox21 compound library in a 1536-well plate format and to identify agonists that activate the p53 signaling pathway. The cytotoxicity of the Tox21 compound library against the p53 RE-bla HCT-116 cell line was tested in parallel by measuring the intra cellular ATP content in the same wells.
Tox21 Assay Protocol Summary:
The p53RE-bla cells were dispensed at 4,000 cells/5 ul/well in 1536-well black wall/clear bottom plates using a Multidrop dispenser. After the assay plates were incubated at a 37 C/5% CO2 incubator for 5 hours, 23 nL of compounds dissolved in DMSO, positive controls or DMSO only was transferred to the assay plate by a pin tool. The plates were incubated at 37 C for 16 hours. After 1 uL of LiveBLAzerTM B/G FRET substrate was added using a Flying Reagent Dispenser, the plates were incubated at room temperature for 2 hours, and fluorescence intensity was measured by an Envision plate reader. For cell viability readout that measures cytotoxicity, 4 ul/well of CellTiter-Glo reagent was added into the assay plates using a Flying Reagent Dispenser. After 30 min incubation at room temperature, the luminescence intensity in the plates was measured using a ViewLux plate reader.
Potency is read from the fitted curve at half-maximal effect.

SMILES | Potency | activity change, negative = cytotoxicity
COC(=O)c1sccc1S(=O)(=O)NC(=O)Nc1nc(C)nc(OC)n1 | inactive | –
C=CC1CC=CCC1 (stereo not given) | – | 0% (inactive)
C=CC(=O)NC(C)(C)CC(C)=O | – | -8.71% (inactive)
N#Cc1c(Cl)c(Cl)c(Cl)c(C#N)c1Cl | 18.2 µM (active) | –
ClC(Cl)(Cl)C(Cl)(Cl)Cl | – | 0% (inactive)
CC(C#N)CCC#N (stereo not given) | inactive | –
COc1ccc2c(c1OC)C(=O)O[C@@H]2[C@H]1c2cc3c(cc2CCN1C)OCO3 | – | 0% (inactive)
O=P(O)(Oc1ccccc1)Oc1ccccc1 | – | -7.62% (inactive)
Cc1cccc(C#N)c1 | – | 9.27% (inactive)
CCCCCCCCOC(=O)c1ccc(C(=O)OCCCCCCCC)c(C(=O)OCCCCCCCC)c1 | – | 0.533% (inactive)
CN(C)C(=S)SSC(=S)N(C)C | inactive | –
C/C(=N\NC(=O)Nc1cc(F)cc(F)c1)c1ncccc1C(=O)O | inactive | –
ClCCN1CCOCC1 | – | 1.48% (inactive)
C[Si](Cn1cncn1)(c1ccc(F)cc1)c1ccc(F)cc1 | inactive | –
OCC(O)CCl (stereo not given) | inactive | –
CC(C)(C)C(=O)C(Cl)Cl | – | -3.09% (inactive)
COP(=S)(OC)Oc1ccc([N+](=O)[O-])cc1 | inactive | –
N#CCCCCC#N | inactive | –
CN(C)NC(=O)CCC(=O)O | inactive | –
COP(=S)(OC)Oc1cc(Cl)c(Cl)cc1Cl | inactive | –

SMILES | Potency | activity change, negative = cytotoxicity
CC(C)(C)c1ccccc1O | inactive | –
Cc1ccc([N+](=O)[O-])cc1 | inactive | –
C[C@]12CC[C@H](O)CC1=CC[C@@H]1[C@@H]2CC[C@]2(C)C(=O)CC[C@@H]12 | inactive | –
CCNc1nc(Cl)nc(NC(C)(C)C#N)n1 | – | -4.06% (inactive)
c1ccc2sc(SNC3CCCCC3)nc2c1 | inactive | –
O=C(O)c1cc(Cl)ccc1Cl | – | -2.13% (inactive)
CCOS(=O)(=O)OCC | inactive | –
O=C(O)CF | inactive | –
CCCCCCCC[N+](C)(CCCCCCCC)CCCCCCCC | 9.11 µM (active) and 2.58 µM (active) and 20.4 µM (active) | –
Nc1ccccc1C(=O)OCCc1ccccc1 | inactive | –
CN(C)C(=S)S | – | 13.1% [at 30.3 µM] (inactive)
CCCCC(CC)COC(=O)c1ccc(C(=O)OCC(CC)CCCC)c(C(=O)OCC(CC)CCCC)c1 (stereo not given) | inactive | –
C=Cc1cccc(CCl)c1 | – | -16.8% [at 172 µM] (inactive)
N#Cc1ccncc1 | – | -5.09% (inactive)
O=C(NCNC(=O)NC1C(=O)NC(=O)N1CO)NC1C(=O)NC(=O)N1CO (stereo not given) | – | 1.17% (inactive)
COC(=O)[C@@H](N)CCCN/C(N)=N/[N+](=O)[O-] | – | -14.2% [at 30.3 µM] (inactive)
O=S(=O)(c1ccc(Cl)cc1)c1cc(Cl)c(Cl)cc1Cl | – | 14.9% (inactive)
CCOP(=S)(OCC)Oc1ccc([N+](=O)[O-])cc1 | inactive | –
CCCCCCCCCCCCCCn1cc[n+](C)c1 | 28.9 µM (active) and inactive | –
CCOP(=S)(OCC)O/N=C(\C#N)c1ccccc1 | inactive | –
